Assay results: PubChem BioAssay
For some of these results: Measured potencies and affinities stand elsewhere. Inconclusive results are not listed. Activity calls are given as the source filed them. Unless noted, no rule for the calls is given here.

How the values were obtained:
[1] = test system: XIP peptide (Xip251-270) binding; experiment: small-molecule binders of XIP peptide, primary screen, biochemical, small-molecule microarray, fluorescence 635/667 nm, 0.1 µg/mL protein (AID 1182); conditions: fluorescent protein binding, 635 nm, higher = more signal, called active from +8 up or from −8 down
[2] = test system: XIP peptide (Xip251-270); experiment: small-molecule binders of XIP peptide, primary screen, biochemical, small-molecule microarray, fluorescence 635/667 nm, 0.5 µg/mL protein (AID 1183); conditions: small-molecule microarray binding, fluorescence 635 nm; higher = more signal
[3] = Plasmodium falciparum growth inhibition, primary screen, strain 3D7, DAPI fluorescence, 100 nL (AID 1184);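 also: parasites grown inside human red blood cells in medium with human serum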; conditions: P. falciparum 3D7 growth, 3 d, higher = more signal
[4] = target: Homeobox protein Hox-A13 (Mus musculus) (UniProt Q62424); experiment: inhibitors of HoxA13-DNA binding, primary screen, biochemical, fluorescence polarization, labeled oligonucleotide (AID 1185); conditions: 15 min, higher = more signal, called active from +8 up or from −8 down
[5] = inhibitors of hydroxyurea-induced Chk1 phosphorylation, primary screen, imaging, HeLa, phospho-Chk1 antibody, percent positive cells (AID 1186); conditions: hydroxyurea-induced phospho-Chk1 immunofluorescence imaging, higher = more signal
[6] = inhibitors of hydroxyurea-induced Chk1 phosphorylation, primary screen, imaging, HeLa, phospho-Chk1 nuclear intensity (AID 1187); conditions: hydroxyurea-induced phospho-Chk1 immunofluorescence imaging, higher = more signal
[7] = Cryptococcus neoformans growth inhibition, dose response, Alamar Blue, cherry-picks (AID 686998;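 active = falling signal with fitted half-maximal potency no higher than twice the top valid tested dose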); conditions: 24 h; series mostly up to 35 µM
[8] = inducers of Cryptococcus neoformans cell lysis, dose response, AK release luminescence, cherry-picks (AID 687000;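 active = fitted dose curve reaches 40% lysis signal rise at or below the highest valid concentration tested for that sample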;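 also: luminescent detection of adenylate kinase leaking from lysed yeast; 0% = median neutral control signal and 100% = double that signal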); conditions: C. neoformans lysis, adenylate kinase release luminescence, 4 h, 100% = twice the neutral-control signal; series mostly up to 15 µM
[9] = HepG2 cell cytotoxicity, dose response, cytotoxicity control, cherry-picks, set 2 (AID 687002;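 active = a dose-response fit showing signal loss, with half-maximal concentration no higher than twice the top tested dose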); conditions: HepG2 viability, ATP luminescence (CellTiter-Glo), 48 h; series mostly up to 26 µM
[10] = HeLa cell cytotoxicity, dose response, cytotoxicity control, ATP luminescence, cherry-pick samples (AID 687004;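 active = a fitted half-maximal concentration no higher than twice the top valid tested dose, with signal falling as cells die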;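 also: 0% = neutral control median and -100% = staurosporine 10 µM control median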); conditions: HeLa viability, ATP luminescence (CellTiter-Glo), 48 h; series mostly up to 26 µM

Homeobox protein Hox-A13 (Mus musculus), sequence (Q62424 whole entry, looked up): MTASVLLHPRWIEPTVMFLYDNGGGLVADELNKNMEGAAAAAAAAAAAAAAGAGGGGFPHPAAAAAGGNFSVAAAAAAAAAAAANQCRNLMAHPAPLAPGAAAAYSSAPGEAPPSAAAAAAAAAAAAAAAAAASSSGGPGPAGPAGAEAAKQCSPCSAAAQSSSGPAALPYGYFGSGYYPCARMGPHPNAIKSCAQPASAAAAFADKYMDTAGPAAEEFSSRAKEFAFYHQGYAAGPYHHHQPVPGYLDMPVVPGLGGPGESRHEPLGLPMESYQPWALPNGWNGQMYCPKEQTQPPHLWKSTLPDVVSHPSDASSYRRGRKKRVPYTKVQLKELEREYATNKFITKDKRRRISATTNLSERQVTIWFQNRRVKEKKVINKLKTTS

SMILES | composite z-score [1] | composite z-score [2] | z-score [3] | z-score [4] | z-score [5] | z-score [6] | outcome [7] | outcome [8] | outcome [9] | outcome [10]
CCCC=C(CCC)[C@@H](NC(=O)c1ccc(C(F)(F)F)cc1)c1ccccc1 | 0.177 (inactive) | 0.144 | -1.55 | -0.261 (inactive) | 0.128 (inactive) | 0.29 (inactive) |  |  |  | 
COC(=O)C[C@H]1O[C@]2(C(=O)N(C)c3ccccc32)[C@@H](C)[C@@H]1[Si](C)(C)c1ccc(OC)cc1 | -0.539 (inactive) | 0.414 | -2.41 | -6.13 (inactive) | 0.463 (inactive) | 0.688 (inactive) |  |  |  | 
O=C1OCC=C[C@H]2OC34C=CCN(Cc5ccccc5)C(=O)[C@H]3N(CCCCCO)C(=O)[C@@H]4[C@@H]12 (some centres not stated) | 0.211 (inactive) | -0.85 | -1.99 | -3.21 (inactive) | 0.729 (inactive) | 0.0912 (inactive) |  |  |  | 
O=C1O[C@@H](c2ccccc2)[C@@H](c2ccccc2)N2[C@@H](c3ccccc3OCCO)[C@]3(C(=O)Nc4ccc(C#CC5=CCCCC5)cc43)[C@@H](C(=O)O)[C@H]12 | 0.364 (inactive) | 0.305 | -0.662 | -3.14 (inactive) | -0.379 (inactive) | -0.318 (inactive) |  |  |  | 
COC(=O)C(CC#Cc1ccc2c(c1)[C@]1(C(=O)N2)[C@H](C(=O)N2CCCCCCC2)[C@H]2C(=O)O[C@H](c3ccccc3)[C@H](c3ccccc3)N2[C@@H]1c1ccc(O)cc1)C(=O)OC | 0.431 (inactive) | 0.459 | -1.39 | 1.11 (inactive) | -0.197 (inactive) | -0.109 (inactive) |  |  |  | 
CC(C)[Si](OCCCNS(=O)(=O)c1ccc(Br)cc1)(C(C)C)C(C)C | -0.0972 (inactive) | 0.195 | -1.12 | -0.361 (inactive) | -0.672 (inactive) | -1.01 (inactive) |  |  |  | 
C=CCN1C(=O)[C@@]2(O[C@@H](CCn3cc([C@H](O)c4ccccc4)nn3)[C@H]([Si](C)(C)c3ccc(OC)cc3)[C@H]2C)c2cc(N3CCOC3=O)ccc21 | 0.0505 (inactive) | -0.52 | -2.71 | -4.69 (inactive) | -1.49 (inactive) | -1.43 (inactive) |  |  |  | 
COCCOC(=O)N1C(=O)[C@@]2(c3cc(C#CCC(C(=O)OC)C(=O)OC)ccc31)[C@H](c1ccccc1OCCO)N1[C@H](c3ccccc3)[C@H](c3ccccc3)OC(=O)[C@H]1[C@@H]2C(=O)N1CCCCCCC1 | 0.856 (inactive) | 0.597 | -1.97 | 2.94 (inactive) | -0.304 (inactive) | -0.309 (inactive) |  |  |  | 
CN(C)CCCC[C@@H]1NC(=O)[C@@H]2C[C@H](C(=O)NCCCCCNC(=O)CS)[C@H](c3ccc(O)cc3)N2C1=O | 0.207 (inactive) | -0.279 | 0.386 | -0.848 (inactive) | -0.205 (inactive) | -0.456 (inactive) |  |  |  | 
CCOC(=O)C1=CCC(c2cccc3ccccc23)N(S(=O)(=O)c2ccc(C)cc2)C1 (configuration not stated) | 0.225 (inactive) | 0.449 | -1.77 | -1.57 (inactive) | 0.18 (inactive) | -0.129 (inactive) |  |  |  | 
C=CC[C@]1(C(=O)O)N=C(c2ccc(OCCCO)cc2)O[C@H]1c1ccccc1 | 1.81 (inactive) | 0.615 | -1.63 | -4.1 (inactive) | -0.0836 (inactive) | 0.409 (inactive) |  |  |  | 
C[N+](C)(C)CCCCNC(=O)[C@@H]1C[C@@H]2C(=O)N3CCC[C@H]3C(=O)N2[C@@H]1c1cccc(OCCO)c1 | 3.4 (inactive) | 0.839 | -0.294 | -1.2 (inactive) | -0.162 (inactive) | 0.319 (inactive) |  |  |  | 
C=CC[C@@]1(C(=O)NCC(O)CO)N=C(c2ccc(OCCCO)cc2)O[C@@H]1c1ccccc1CN=[N+]=[N-] (some centres not stated) | 0.336 (inactive) | -0.105 | -2.34 | -2.67 (inactive) | -0.691 (inactive) | -0.873 (inactive) |  |  |  | 
C=CCNC(=O)[C@@H]1[C@H]2C(=O)O[C@H](c3ccccc3)[C@H](c3ccccc3)N2[C@H](c2ccc(OCCO)cc2)[C@@]12C(=O)N(C(=O)OCCOC)c1ccc(C#CC3(O)CCCCCC3)cc12 | 0.87 (inactive) | 0.675 | -2.33 | 2.65 (inactive) | -0.0211 (inactive) | 0.0364 (inactive) |  |  |  | 
O=C1c2ccccc2[C@](Cc2ccccc2I)(C(=O)O)[C@H](c2ccc(CO)cc2)N1C1CCCCC1 | 1.87 (inactive) | 0.734 | -1.49 | -2.96 (inactive) | -0.225 (inactive) | -0.395 (inactive) |  |  |  | 
NC(=O)NCC#Cc1ccc2c(c1)[C@]1(C(=O)N2)[C@H](C(N)=O)[C@H]2C(=O)O[C@H](c3ccccc3)[C@H](c3ccccc3)N2[C@@H]1c1ccccc1OCCO | 0.212 (inactive) | 0.473 | 0.257 | -4.44 (inactive) | 0.113 (inactive) | 0.158 (inactive) | inactive | inactive | inactive | inactive
O=C(CS)NCCCCCCNC(=O)[C@@H]1C[C@@H]2C(=O)N[C@@H](Cc3ccccc3)C(=O)N2[C@@H]1c1ccc(O)cc1 | 0.794 (inactive) | 0.811 | -1.02 | -2.14 (inactive) | -0.0496 (inactive) | 0.23 (inactive) |  |  |  | 
C=C(CCCC)/C(=C/C[C@H](OC(=O)c1ccncc1)c1cccc(OCCO)c1)c1cc(C(=O)OC)ccc1OC | 2.08 (inactive) | 0.305 | -3.26 | -4.52 (inactive) | -0.433 (inactive) | -0.355 (inactive) |  |  |  | 
C=C(CCCC)/C(=C/C[C@@H](OC(=O)c1ccncc1)c1ccc(CO)o1)c1cnc2ccccc2c1 | 0.518 (inactive) | 0.776 | -0.573 | -4.65 (inactive) | 0.222 (inactive) | -0.125 (inactive) |  |  |  | 
COCCOC(=O)N1C(=O)[C@@]2(c3cc(C#CC4(O)CCCCCC4)ccc31)[C@H](C(=O)N1CCCCCCC1)[C@H]1C(=O)O[C@H](c3ccccc3)[C@H](c3ccccc3)N1[C@@H]2c1ccc(O)cc1 | 0.888 (inactive) | 0.683 | -2.19 | 3.51 (inactive) | -0.169 (inactive) | 0.085 (inactive) |  |  |  | 
CCOC(=O)[C@H]1C/C=C/C[C@H](C(=O)OCC)C(=O)O[C@H]2[C@@H](OC)O[C@H](CO)[C@@H](OC(=O)Nc3ccc(Br)cc3)[C@@H]2OC1=O | 0.709 (inactive) | 0.867 | -1.85 | -0.239 (inactive) | -0.181 (inactive) | -0.26 (inactive) |  |  |  | 
N#Cc1ccc(NN2C(C(O)c3ccc(I)cc3)C=CC3C(=O)N(c4ccccc4)C(=O)C32)cc1 (configuration not stated) | 0.816 (inactive) | 0.464 | 0.175 | -1.01 (inactive) | -0.308 (inactive) | 0.145 (inactive) |  |  |  | 
O=C(NCc1ccccc1)[C@@]1(CCS(=O)(=O)c2ccccc2)COC(c2ccc(OCCCO)cc2)=N1 | 1.13 (inactive) | 0.881 | -2.26 | -4.72 (inactive) | -0.712 (inactive) | -0.464 (inactive) |  |  |  | 
